Results published in PubChem BioAssay AID651610 (Broad Institute, 2012).
Out of some 360,000 compounds screened, about 3,900 (1.1%) were called active. The entries come from a sample that favours actives as a whole. Unmarked numbers belong to inactive results.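 The calls were made as follows: active = mean replicate inhibition score of at least 50 and every replicate individually at or above 50; inconclusive = only one of the two criteria met; inactive = mean below 50 and not all replicates reaching 50.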

Assay: inhibitors of HIV-1 Env-driven cell-cell fusion, primary screen, HeLa-JRFL effector, CEM21 target cells, luciferase (AID 651610);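 also: 0% = plate neutral controls and 100% = maraviroc near 300 nM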
Settings: hits give high values; at 16.7 µM unless noted

Structure (SMILES) | inhibition
O=C(NNC(=O)c1ccc(-c2ccccc2)cc1)Nc1ccccc1 | 17% [at 12.3 µM]
C/C=C/c1ccc2c(c1)O[C@H](CN(C)C(=O)C1CCCCC1)[C@@H](C)CN([C@@H](C)CO)S2(=O)=O | 8.29%
Cc1n[nH]c(=O)c2c1nnn2Cc1ccc(F)cc1 | -10.3% [at 12.3 µM]
CO[C@@H]1CN(C)C(=O)c2ccc(NC(=O)c3ccc(F)cc3)cc2OC[C@H](C)N(C)C[C@H]1C | 9.99%
C[C@@H]1CN([C@H](C)CO)C(=O)c2cc(N(C)C)ccc2O[C@@H]1CN(C)S(=O)(=O)c1cn(C)cn1 | 4.03%
C[C@@H]1CN([C@@H](C)CO)C(=O)c2cc(NC(=O)Nc3cccc4ccccc34)ccc2O[C@H]1CN(C)Cc1ccc(Cl)c(Cl)c1 | 2.97%
CC(C)(C)OC(=O)CNC(=O)c1[nH]cnc1C(=O)N[C@@H](Cc1ccccc1)C(=O)OCc1ccccc1 | 6.73% [at 12.3 µM]
CCCNC(=O)N1CCC2(CC1)CN(C(=O)CN1CCOCC1)[C@H](CO)c1[nH]c3cc(OC)ccc3c12 | -5.75%
O=C(NCc1ccco1)c1ccc(Cn2c(=O)c3sccc3n(Cc3ccc(F)cc3)c2=O)cc1 | 78.1% [at 12.3 µM] (active)
C[C@H]1CN([C@@H](C)CO)C(=O)c2cc(Br)cnc2O[C@@H]1CN(C)S(=O)(=O)c1ccc(F)cc1 | 48%
COc1ccc(-n2c(C)cc(C(=O)CSc3nnc(-c4cccs4)o3)c2C)cc1 | 89.2% [at 12.3 µM] (active)
CN1C(=O)c2cc(NC(=O)c3cccs3)ccc2OC[C@H]2O[C@@H](CC(=O)NCC3CC3)CC[C@@H]21 | 3.56%
CC(C)NC(=O)Nc1ccc2c(c1)C(=O)N([C@H](C)CO)C[C@H](C)[C@@H](CN(C)Cc1ccc(C(F)(F)F)cc1)OCCCC[C@@H](C)O2 | 76.6% [at 12.3 µM] (active)
Cn1c(=O)c2c(nc(NCc3ccccc3)n2CC(N)=O)n(C)c1=O | -8.78% [at 12.3 µM]
O=C(NC[C@H]1CC[C@@H]2[C@@H](CN2S(=O)(=O)c2ccccc2F)O1)C1CCCCC1 | 5.54%
O=C(COC(=O)COc1cc(Cl)c(Cl)cc1Cl)NC1CC1 | 1.57% [at 12.3 µM]
Cc1ccc(O)c(-c2cc(C(=O)NCc3ccccc3)[nH]n2)c1 | -126% [at 12.3 µM]
C[C@@H]1CN([C@H](C)CO)S(=O)(=O)c2ccc(Br)cc2O[C@@H]1CN(C)Cc1cncnc1 | -25.8%
CS(=O)(=O)Nc1ccc2c(c1)[C@H]1C[C@H](CC(=O)NCc3ccc(Cl)cc3)O[C@@H](CO)[C@H]1O2 | -3.71%
